Reference: PubChem BioAssay (NCI)
Compounds without any hit were thinned out: in the full panel of roughly 79,000, 15% have a hit. Activity calls are given as the source filed them. No stated cut-off is given here; in the data, active means growth inhibition above about 70%; inactive means the rest.

What was measured:
[1] = NCI Yeast Anticancer Drug Screen. Data for the rad52 strain (AID 147);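 further: 0% = growth of vehicle-treated control cultures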; conditions: S. cerevisiae rad52 mutant growth inhibition, active compounds read high
Method in brief: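 Genetically altered yeast (DNA damage repair defect) treated with compound; inhibition calculated relative to vehicle.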

[2] = NCI Yeast Anticancer Drug Screen. Data for the wt1 strain (AID 149);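 further: 0% = growth of vehicle-treated wt1 cultures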; conditions: S. cerevisiae wt1 strain (SPY 50644) growth inhibition, active compounds read high
Method in brief: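 Readout: yeast growth inhibition, normalised to vehicle controls, in the wt1 strain exposed to test compounds.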

[3] = NCI Yeast Anticancer Drug Screen. Data for the rad50EPP+ strain (AID 151);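 further: 0% = growth of vehicle-treated control cultures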; conditions: S. cerevisiae rad50 mutant strain, active compounds read high
Method in brief: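 Strain rad50EPP+; compound exposure; % growth inhibition vs vehicle.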

[4] = NCI Yeast Anticancer Drug Screen. Data for the mgt1 strain (AID 153); conditions: S. cerevisiae mgt1 mutant growth inhibition, active compounds read high
Method in brief: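 Read-out: yeast growth inhibition vs vehicle control. Strain mgt1, drawn from a panel altered in DNA damage repair or cell cycle control.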

[5] = NCI Yeast Anticancer Drug Screen. Data for the rad50 strain (AID 155);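 further: 0% = growth of vehicle-only cultures of the same strain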; conditions: S. cerevisiae rad50 strain growth inhibition, active compounds read high
Method in brief: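 Compounds were tested on a yeast strain with an engineered DNA damage repair alteration; the reported value is growth inhibition normalised to vehicle treatment.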

[6] = NCI Yeast Anticancer Drug Screen. Data for the mec2-1 strain (AID 157); conditions: S. cerevisiae mec2-1 strain, active compounds read high
Method in brief: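 Cells of the genetically defined mec2-1 yeast strain are incubated with test compound. Inhibition of growth is calculated against vehicle-treated controls.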

[7] = NCI Yeast Anticancer Drug Screen. Data for the rad14 strain (AID 159);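 further: 0% = growth of vehicle-treated control cultures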; conditions: S. cerevisiae rad14 strain growth inhibition, active compounds read high
Method in brief: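 Compound-treated yeast with a defined DNA-repair lesion; growth inhibition normalised to vehicle-treated cultures.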

[8] = NCI Yeast Anticancer Drug Screen. Data for the sgs1 mgt1 strain (AID 161);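 further: 0% = growth of cultures given vehicle only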; conditions: S. cerevisiae sgs1 mgt1 strain, active compounds read high
Method in brief: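 Test agents were incubated with a DNA-repair-mutant yeast strain. Growth was then read and compared against vehicle-treated controls.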

[9] = NCI Yeast Anticancer Drug Screen. Data for the CLN2oe strain (AID 163);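 further: 0% = growth of vehicle-only control cultures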; conditions: S. cerevisiae CLN2oe strain, active compounds read high
Method in brief: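 Strain altered in cell-cycle control, incubated with compound; growth compared to solvent-treated controls.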

[10] = NCI Yeast Anticancer Drug Screen. Data for the cln2 rad14 strain (AID 165);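 further: 0% = growth equal to vehicle treated cultures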; conditions: S. cerevisiae cln2 rad14 strain, active compounds read high
Method in brief: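 The screen exposed genetically defined yeast (cln2 rad14) to test compounds and scored growth inhibition relative to vehicle-treated controls.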

[11] = NCI Yeast Anticancer Drug Screen. Data for the bub3 strain (AID 167); conditions: S. cerevisiae bub3 mutant strain, active compounds read high
Method in brief: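 Growth of a checkpoint-deficient yeast mutant is measured after compound exposure. Values represent inhibition relative to vehicle.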

[12] = NCI Yeast Anticancer Drug Screen. Data for the wt2 strain (AID 169);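 further: 0% = growth of vehicle-treated yeast cultures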; conditions: S. cerevisiae wt2 strain growth inhibition, active compounds read high
Method in brief: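 Steps: yeast strain treated with compound; growth recorded; inhibition calculated relative to cultures given vehicle alone.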

[13] = NCI Yeast Anticancer Drug Screen. Data for the mlh1 strain (AID 171);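 further: 0% = growth of vehicle-treated control cultures of the same strain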; conditions: S. cerevisiae mlh1 strain growth inhibition, active compounds read high
Method in brief: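 Yeast screen: mutant strain plus compound, growth scored against vehicle control wells.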

[14] = NCI Yeast Anticancer Drug Screen. Data for the sgs1 strain (AID 173);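 further: 0% = growth of vehicle-only control cultures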; conditions: S. cerevisiae sgs1 mutant, active compounds read high
Method in brief: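 Inhibition of yeast growth served as the measure. The mutant strain was treated with each compound, and growth was normalised to cultures receiving vehicle alone.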

[15] = NCI Yeast Anticancer Drug Screen. Data for the mlh1 rad18 strain (AID 175); conditions: S. cerevisiae mlh1 rad18 strain growth inhibition, active compounds read high
Method in brief: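 Compound-treated yeast growth, normalised to vehicle controls. Strain bears defined DNA repair mutations.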

[16] = NCI Yeast Anticancer Drug Screen. Data for the rad18 strain (AID 177); conditions: S. cerevisiae rad18 mutant growth inhibition, active compounds read high
Method in brief: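 Inhibition values reflect reduced yeast growth compared with vehicle-treated controls, using a strain engineered with a DNA damage repair defect.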

[17] = at 5.0 µM (retest, dose inferred, filed as 0.5)
[18] = at 50.0 µM (retest, dose inferred, filed as 5.0)

Measured: growth inhibition

Cc1cc(Cl)nc2nc(Cl)c(N)cc12
active: [4]; at 100.0 µM 87% | [7]; at 100.0 µM 78% | [8]; at 50.0 µM 73.5% | [12]; at 100.0 µM 94% | [13]; at 100.0 µM 80% | [15]; [18] 84% | [16]; at 100.0 µM 80%
inactive: [1]; at 1.2 µM -8% | [1]; at 3.7 µM -3% | [1]; at 11.0 µM -10% | [1]; at 33.0 µM 16% | [1]; at 100.0 µM 69% | [2]; at 1.2 µM -16% | [2]; at 3.7 µM -7% | [2]; at 11.0 µM -2% | [2]; at 33.0 µM 2% | [2]; at 100.0 µM 27% | [3]; at 1.2 µM -17% | [3]; at 3.7 µM -17% | [3]; at 11.0 µM -13% | [3]; at 33.0 µM 0% | [3]; at 100.0 µM 49% | [4]; at 1.2 µM -14% | [4]; at 3.7 µM -12% | [4]; at 11.0 µM -9% | [4]; at 33.0 µM 20% | [5]; at 1.2 µM -4% | [5]; at 3.7 µM -18% | [5]; [17] 11% | [5]; at 11.0 µM -4% | [5]; at 33.0 µM 8% | [5]; [18] 55% | [5]; at 50.0 µM 38.6% | [5]; at 100.0 µM 51% | [6]; at 1.2 µM -13% | [6]; at 3.7 µM -17% | [6]; [17] 7% | [6]; at 11.0 µM -7% | [6]; at 33.0 µM 32% | [6]; [18] 62% | [6]; at 50.0 µM 62.9% | [6]; at 100.0 µM 44% | [7]; at 1.2 µM 1% | [7]; at 3.7 µM 2% | [7]; at 11.0 µM 1% | [7]; at 33.0 µM 28% | [8]; [17] -11% | [8]; [18] 55% | [9]; at 1.2 µM 4% | [9]; at 3.7 µM 1% | [9]; at 11.0 µM 5% | [9]; at 33.0 µM 6% | [9]; at 100.0 µM 54% | [10]; [17] 29% | [10]; [18] 42% | [10]; at 50.0 µM 22.6% | [11]; at 1.2 µM -20% | [11]; at 3.7 µM -2% | [11]; [17] -24% | [11]; at 11.0 µM -4% | [11]; at 33.0 µM 1% | [11]; [18] 30% | [11]; at 50.0 µM 48.2% | [11]; at 100.0 µM 67% | [12]; at 1.2 µM -22% | [12]; at 3.7 µM -16% | [12]; at 11.0 µM -24% | [12]; at 33.0 µM 21% | [13]; at 1.2 µM -16% | [13]; at 3.7 µM -2% | [13]; at 11.0 µM -2% | [13]; at 33.0 µM 14% | [14]; at 1.2 µM -2% | [14]; at 3.7 µM -6% | [14]; at 11.0 µM -1% | [14]; at 33.0 µM 13% | [14]; at 100.0 µM 63% | [15]; [17] 11% | [16]; at 1.2 µM -29% | [16]; at 3.7 µM -24% | [16]; at 11.0 µM -10% | [16]; at 33.0 µM 35%
